Consider 56 compounds from ChEMBL document CHEMBL3988442, “University of Dundee, Small-Polar-MMV Screening Library” (2021).

The whole screen tested about 48,000 compounds, of which about 13,000 (27%) showed an effect of 50% or more. The list shows a part of the results.

The subject of the experiment is Wolbachia pipientis. In words: Anti-Wolbachia Cell-Based Screen. Details: scale not given: in the data most compounds retested in dose-response had high values. To be noted: 5 µM. The format is functional.
On to `Cc1noc(C)c1CN(C)Cc1csc(-c2ncccn2)n1`, for which the “Percent Effect” value was 0.1209%.

For the compound `Cc1cnc(CN2CCN(c3ccc4nncn4n3)C(C)C2)cn1` (stereo unspecified), the “Percent Effect” value was found to be 120.6%. On to `CN1CCC(Oc2ccc(NC(=O)c3cccc(Cl)c3)cc2)CC1`, for which the “Percent Effect” value came out at -9.86%. With `COCCNc1ncc(-c2cccc(F)c2)c(-c2nccn2C)n1` the figure was 111.1%; with `CC(=O)N1CC2(CCN(C(=O)C3CC3)CC2)c2cc(C)ccc21`, -2.981%.

For the compound `O=C(c1cccn1Cc1cccs1)N1CCN(C(=O)C2CC2)CC1`, the “Percent Effect” value is recorded as -0.05599%. For the compound `CC(=O)N1N=C(c2ccco2)OC1C(=O)NCCc1ccc(F)cc1` (stereo unspecified), the “Percent Effect” value was determined as 117.3%. With `CN(C)CC(=O)NC1CC(C)(C)Cc2nc(C(C)(C)C)ncc21` (stereo unspecified) the figure was 106.4%. For `O=C(NCCN1CCC(c2cccs2)CC1)c1ccccc1C(F)(F)F` the value was 6.812%.

As to `Cc1cccc2c1nc1n2[C@@H](CNC(=O)NC(C)C)COC1`, the “Percent Effect” value is -19.06%. For `Cc1ccc(CN2CCC(F)(F)C3(CCN(c4cnccn4)C3)C2)o1.O=C(O)C(F)(F)F.O=C(O)C(F)(F)F` (stereo unspecified) the value was 15.24%; for `CCc1nc(CN(C)C2CCN(CC(=O)N3CCOCC3)C2)no1` (stereo unspecified), 114.4%. `COc1ccc(-c2cccc(-c3ccn(CC4COCCO4)n3)c2)nn1` (stereo unspecified): the “Percent Effect” value was -12.89%. With `CCN(CC)CCSc1ncnc2[nH]ncc12` the figure was -13.76%. For `CCCn1ccc(C(=O)N2CCOC(c3nc(-c4cccs4)no3)C2)n1` (stereo unspecified) the value was 4.055%; for `Cc1c(CN2CC[C@@H](N3CCC(O)CC3)[C@H](O)C2)[nH]c2ccc(Cl)cc12`, 105.3%; for `COC(=O)CNC(=O)C(C(C)C)n1cnc2cc(F)c(F)cc21` (stereo unspecified), -6.926%. With `CCOCCNC(=O)c1cccnc1Sc1cc(OC)ccc1OC` the figure was 152.7%; with `CS(=O)(=O)NCC1CCCCN1C(=O)c1ccc(Br)s1` (stereo unspecified), -1.817%; with `CCN(Cc1cccc(-c2ccncc2)c1)S(C)(=O)=O`, 22.59%.

Consider `Cc1c[nH]c(CN(C)C(C(=O)O)c2c(F)cccc2OC(C)C)n1` (stereo unspecified), for which the “Percent Effect” value was 2.457%. With `CCNC(=O)C1CCCN(C(=O)Nc2ccc3c(c2)CCCN3C)C1` (stereo unspecified) the figure was -0.07324%; with `Cc1ccc2cccc(C(=O)NCCOCC3CC3)c2n1`, 4.026%; with `Cc1[nH]ncc1C(C)NCc1ccc(F)cc1` (stereo unspecified), -5.411%. For `O=C1CCCN1Cc1nnc2n1CCCN(C(=O)c1ccco1)C2` the value was 122.9%. Turning to `O=C(NCCN1CCOC1=O)c1cnc(-c2cccnc2)nc1`, the “Percent Effect” value is 103%. With `CSCc1ccc(CNCCCN2CCOCC2)o1` the figure was 3.399%.

For the compound `O=C(O)c1ccc(OC2CCOCC2)cc1`, the “Percent Effect” value came out at 3.994%. Take `c1ccc2oc(N3CCCCC3Cn3cncn3)nc2c1` (stereo unspecified): the “Percent Effect” value was -11.74%.

Consider `OC(CNCCn1cccn1)COc1ccc2ccccc2c1` (stereo unspecified), for which the “Percent Effect” value is reported as -4.73%. Take `CC(C)N(C)S(=O)(=O)N(C)Cc1ccc2c(c1)OCCO2`: the “Percent Effect” value turned out to be 98.7%. In the case of `Cc1cc(C2CCCN(Cc3cccnc3)C2)n[nH]1` (stereo unspecified), the “Percent Effect” value is recorded as -3.647%. For `CC(C)Oc1nnc(SCC(=O)NCC(=O)N2CCCC2)s1` the value was 11.98%. For `Cc1nc(N(C)C)nc(N(C)CCc2ccncc2)c1C` the value was 13.66%; for `CCc1nc(CN2CCOC(CN(CC)c3cccnn3)C2)cs1` (stereo unspecified), 0.2652%. For `CCn1ccnc1CN1CCN(CC(=O)NC(=O)NC2CC2)CC1` the value was -16.24%; for `Cn1ccnc1CN1CCN2C[C@H](Oc3cccc(F)c3)C[C@H]2C1.O=C(O)C(F)(F)F.O=C(O)C(F)(F)F`, 5.075%. As for `COc1ccc(CN2CCc3c(nc(-c4ccccn4)[nH]c3=O)C2)cc1`, the “Percent Effect” value was determined as 130.9%. For the compound `CC(C)N(Cc1cccnc1)C(=O)CCSc1ccc(C#N)cc1`, the “Percent Effect” value was found to be -11.64%. With `Cc1cc(C(=O)N2CCCC2)ccc1NCCOCC(F)(F)F` the figure was -22.68%; with `CCC(=O)N1CCC(NC2CCSCC2)C1` (stereo unspecified), -15.97%; with `CN(C)CCCNC(=O)c1ccccc1NC(=O)c1cc(Cl)ccc1Cl`, 87.51%. As for `CC(C)c1nc(CN2CCCCC2)cs1`, the “Percent Effect” value is given as -7.213%. Consider `O=C(c1cn(-c2ccccc2Cl)nn1)N1CCSCC1`, for which the “Percent Effect” value was 139.5%.

`CC(c1ccccn1)N(C)Cc1ccc(CCC(C)(C)O)cc1` (stereo unspecified): the “Percent Effect” value is given as 6.636%. With `CC(C)c1nnc2sc(CC3CCS(=O)(=O)C3)nn12` (stereo unspecified) the figure was 8.57%; with `CS(=O)(=O)N1CCC(C(=O)NCCNc2ncccn2)CC1`, -2.901%; with `COc1ccnc(N2CCN(C(=O)c3csnn3)CC2)n1`, -4.272%. With `CCc1cnc(NCC2OCCc3ccccc32)nc1` (stereo unspecified) the figure was 32.64%; with `CCCN(CCc1ccccn1)C(=O)Cn1cnnn1`, 104.6%; with `O[C@@H]1C[C@@H](c2nc(-c3ccc(OC(F)(F)F)cc3)no2)N(CC2CC2)C1`, 9.042%. With `CCS(=O)(=O)N1CCc2onc(CNc3ncccn3)c2C1`, the “Percent Effect” value amounted to 3.304%. `CNC(=O)[C@H]1CC[C@@H]2[C@@H](CCN2c2ncccn2)O1`: the “Percent Effect” value was 0.107%. For `CCCc1nc(CN(C)CCOc2ccccc2)cs1` the value was -8.28%; for `CN(Cc1noc(C2CC2)n1)C1CCCN(c2cccnn2)C1` (stereo unspecified), 100.2%; for `O=C(CN1CCOC(c2ccc(Cl)c(Cl)c2)C1)NCc1ccco1` (stereo unspecified), -33.51%.
